Screens deposited in PubChem BioAssay by National Center for Advancing Translational Sciences (NCATS).
A selection: hits, their analogues and other compounds. The true share with any hit is near 0.99%.
TRHR ag: activates the human TRH receptor. activation, % at 2 µM. P34981. TRHR cells, calcium flux fluo-8, FDSS agonist mode. AID 493084. 360,000 tested, 0.18% active; in the data active means activation above about 30%
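Agonist-mode FDSS calcium read (Ex 480/Em 530, 1 s cycles) in 1536-well TRHR cells with fluo-8 dye, after 10-cycle baseline and 23 nL compound addition; TRH at EC20 (10 nM final) added afterwards for the enhancer phase.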
TRHR enhancer: allosteric enhancers of human TRH receptor; P34981; TRHR cells, fluo-8 calcium fluorescence, EC20 TRH enhancement; enhancement, % at 2 µM; 360,000 tested, 0.66% active; AID 493056; in the data active means enhancement above about 30%
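Enhancer read-out: after compound pinning and an initial kinetic agonist-mode read, an EC20 of TRH (10 nM final) was injected and fluo-8 calcium signal (Ex 480/Em 530) followed at 1 s/cycle for 100 cycles in TRHR-expressing cells.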
TRPV1 PAM: potentiators of human vanilloid receptor 1 (TRPV1); 320,000 tested, 0.02% active; TRPV1-expressing cells, Fluo-8 calcium influx, capsaicin EC20 potentiation; Q8NER1; potentiation, % at 8.33 µM; AID 540277; in the data active means potentiation above about 80%; inconclusive means between about 30% and that limit
Target sequence (Q8NER1 whole entry, looked up): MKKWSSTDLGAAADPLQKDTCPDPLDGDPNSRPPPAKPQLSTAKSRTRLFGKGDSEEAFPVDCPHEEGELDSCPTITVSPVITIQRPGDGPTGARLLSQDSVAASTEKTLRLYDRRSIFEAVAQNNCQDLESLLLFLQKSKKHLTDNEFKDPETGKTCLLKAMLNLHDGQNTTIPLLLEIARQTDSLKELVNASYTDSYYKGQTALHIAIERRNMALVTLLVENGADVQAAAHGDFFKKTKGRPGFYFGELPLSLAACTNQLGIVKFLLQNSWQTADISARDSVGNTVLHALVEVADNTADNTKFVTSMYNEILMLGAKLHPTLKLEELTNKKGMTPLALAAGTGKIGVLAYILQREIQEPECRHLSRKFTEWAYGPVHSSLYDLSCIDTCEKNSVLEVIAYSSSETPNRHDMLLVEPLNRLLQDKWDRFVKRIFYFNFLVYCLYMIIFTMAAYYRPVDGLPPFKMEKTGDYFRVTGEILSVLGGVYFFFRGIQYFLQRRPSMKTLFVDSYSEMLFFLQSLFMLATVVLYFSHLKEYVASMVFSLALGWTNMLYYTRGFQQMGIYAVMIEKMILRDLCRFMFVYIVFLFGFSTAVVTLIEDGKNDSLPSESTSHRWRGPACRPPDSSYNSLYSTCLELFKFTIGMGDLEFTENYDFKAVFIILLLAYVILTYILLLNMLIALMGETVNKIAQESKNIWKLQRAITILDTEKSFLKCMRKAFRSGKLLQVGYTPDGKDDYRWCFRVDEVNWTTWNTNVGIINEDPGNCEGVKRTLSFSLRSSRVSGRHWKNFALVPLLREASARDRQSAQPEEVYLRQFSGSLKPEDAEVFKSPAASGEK
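Cells expressing TRPV1 were dye-loaded with Fluo-8 and read kinetically: 10 s baseline, 3 min after compound (agonist portion), then 2 min after EC20 capsaicin (allosteric enhancer portion). Calcium-bound dye fluorescence at 480/520 nm.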
TRPV1 agonist: activates the human vanilloid receptor TRPV1; 320,000 tested, 0.19% active; activation, % at 8.33 µM; TRPV1-expressing cells, Fluo-8 calcium influx, agonist mode; in the data active means activation above about 80%; inconclusive means between about 30% and that limit
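TRPV1-expressing cells were cultured overnight at 35.5C and loaded with Fluo-8 calcium dye for 40 to 90 min at room temperature. After a 10 s baseline, compound was added and calcium influx was read kinetically for 3 min (ex 480/em 520 nm).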
TRPML1 inh: inhibitors of human TRPML1 channel; activity change, negative = inhibition, % (test concentration not listed); TRPML1-inducible cells, Ca2+ dye fluorescence, FDSS; stronger effect = lower value; inhibition of EC80 agonist-evoked calcium signal; 390,000 tested, 0.02% active; in the data active means activity change below about -50%; inconclusive means between about -30% and that limit;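 further: stimulus is agonist 54-4 at its EC80 concentration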
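Calcium fluorescence in TRPML1-DL cells induced overnight with Tet: a 110 s read after compound pin addition, then a 110 s antagonist read after challenge with 54-4 at 4 uM final (EC80).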
TRPML1 ag: activates the human TRPML1 channel. activation, % (concentration not given with the values). TRPML1-expressing cells, Ca2+ dye fluorescence, FDSS. 410,000 tested, 0.12% active; in the data active means activation above about 50%; inconclusive means mostly about 30% to 49%
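Kinetic FDSS Ca2+ read in Tet-induced TRPML1-DL cells (ABD Ca8 dye plus quencher, 45-90 min RT loading): baseline, then compound, then 110 s agonist window; EC80 agonist 54-4 at 4uM final added afterwards for a 110 s antagonist window.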
Each line names hits and unclear results; the compound was inactive in the other large screens.

CCCCCN1C(=O)/C(=C/c2c(N3CCc4ccccc4C3)nc3ccccn3c2=O)SC1=S	none (no result: TRHR ag, TRHR enhancer, TRPV1 PAM, TRPV1 agonist)
CN(C)c1ccc(/C=C/C(O)=C2/C(=O)N(C)C3(C)CC2c2ccccc2O3)cc1 (stereo not given)	TRHR ag 32 (no result: TRPML1 inh, TRPML1 ag)
FC(F)Sc1ccc(Nc2ncnc3nc[nH]c23)cc1	TRPV1 agonist 83
CCN(CC)c1ccc2cc(C=O)c(=O)oc2c1	TRHR ag 116, TRPV1 agonist inconclusive, TRPML1 ag 113
COc1ccc(CC(=O)Nc2cccc(-c3nnc(-c4ccco4)o3)c2)cc1	none (no result: TRHR ag, TRHR enhancer, TRPV1 PAM, TRPV1 agonist)
O=C1Nc2ccccc2/C1=C/c1ccc([N+](=O)[O-])cc1	none
Cc1cc2c(s1)c1cnn(Cc3ccccc3Cl)c(=O)c1n2C	none (no result: TRPV1 PAM, TRPV1 agonist, TRPML1 inh, TRPML1 ag)
COc1cccc(NC(=S)N(CCCN2CCC(C)CC2)Cc2cccs2)c1	TRHR enhancer 30
Cc1cc2oc(C(=O)Nc3cccnc3)c(C)c2cc1C	TRPV1 agonist 85
CCOc1ccccc1CNc1nc2ccccc2n1C	TRPV1 PAM 84
Cc1ccc(Cn2ncc3c4sc(C)cc4n(C)c3c2=O)cc1	none (no result: TRPV1 PAM, TRPV1 agonist, TRPML1 inh, TRPML1 ag)
COc1cc(/C=C/C(=O)c2ccc3c(c2)OCO3)cc(Cl)c1O	TRHR ag 196.6, TRPV1 agonist inconclusive, TRPML1 ag 55.8
CCCC(=O)Nc1ccc2c(c1)C(=O)NC2=O	none
O=[N+]([O-])c1ccc(-n2nnnc2-c2ccccc2)c([N+](=O)[O-])c1	none
CCOc1ccc(NC(=O)CC2C(=O)N(c3ccc(F)cc3)C(=O)N2CCc2sccc2C)cc1 (stereo not given)	TRHR enhancer 41.5 (no result: TRPV1 PAM, TRPV1 agonist)
COc1ccc(/C=c2\[nH]c(=O)/c(=C/c3ccc(OC)cc3)[nH]c2=O)cc1	none (no result: TRHR ag, TRHR enhancer, TRPV1 PAM, TRPV1 agonist, TRPML1 inh)
CCOC(=O)N1CCC(NC(=O)c2cnn3c2NC(c2ccco2)CC3C(F)(F)F)CC1 (stereo not given)	TRHR enhancer 32.2
CCOC(=O)c1c(C)[nH]c(C(=O)OC(C(=O)N(C)C)c2ccccc2)c1C (stereo not given)	none (no result: TRHR ag, TRHR enhancer, TRPV1 PAM, TRPV1 agonist, TRPML1 inh)
O=C(C[n+]1cccc2cccc(O)c21)c1ccc(F)cc1	none (no result: TRHR ag, TRHR enhancer, TRPV1 PAM, TRPV1 agonist, TRPML1 inh)
CCOC(=O)/C(C#N)=C/c1ccc(-c2ccc(Br)cc2)o1	TRHR enhancer 37 (no result: TRPV1 PAM, TRPV1 agonist)
CC1CCN(S(=O)(=O)c2ccc(Cl)cc2)CC1	none
Cc1cc(C)nc(Nc2n[nH]c(Cc3ccccc3)n2)n1	TRHR enhancer 75.2, TRPV1 PAM inconclusive (no result: TRPML1 inh, TRPML1 ag)
COc1cc(/C=C(/C#N)C(=O)c2c(C)[nH]c3ccccc23)ccc1OCC#N	none
CC(=O)Nc1ccc(/C=C/C(=O)c2ccc(-n3nncc3-c3ccccc3)cc2)cc1	none (no result: TRHR ag, TRHR enhancer, TRPV1 PAM, TRPV1 agonist, TRPML1 inh)
Cc1cc(-c2n[nH]c(=S)n2/N=C/c2ccc(C)o2)n[nH]1	TRHR enhancer 40
CCN(CC(=O)NCc1ccc(F)cc1)C(=O)/C=C/c1cccs1	TRHR enhancer 38
CCCNc1nc(Nc2ccc([N+](=O)[O-])cc2)nc(N2CCOCC2)n1	none (no result: TRHR ag, TRHR enhancer, TRPV1 PAM, TRPV1 agonist, TRPML1 inh)
Cn1c2c(c3cnc4cc(Cl)ccc4c31)CNCC2	none (no result: TRHR ag, TRHR enhancer, TRPV1 PAM, TRPV1 agonist, TRPML1 inh)
Cc1ccnc(NC(=O)C2CCN(S(=O)(=O)c3ccc(Cl)c(C(F)(F)F)c3)CC2)c1	none
C=C(Br)COC(c1ccco1)[C@H](Cc1ccccc1)NC(=O)OC(C)(C)C (stereo not given in full)	none (no result: TRHR ag, TRHR enhancer, TRPV1 PAM, TRPV1 agonist, TRPML1 inh)
CCc1ccc(NC(=O)c2ccc(S(=O)(=O)NCc3cccnc3)cc2)cc1	TRPV1 agonist 87
COc1ccccc1C(=O)OCn1nnc2ccccc2c1=O	none
Cc1ccc(NC(=O)c2ccc(S(=O)(=O)N3CCCC3)cc2)nc1	TRPV1 agonist 86
CCN(CC)c1ccc(/C=C(/C#N)C(=O)NCc2ccccc2)o1	TRHR ag 59, TRPV1 agonist inconclusive, TRPML1 ag inconclusive
O=C(Nc1ccc(N2CCCC2)cc1)c1ccc([N+](=O)[O-])cc1Cl	none
Cc1cc(C(=O)Nc2ccccc2C(=O)O)ccc1NC(=O)COc1ccccc1Cl	TRHR enhancer 35
O=c1cc(O)c(-c2ccc(Cl)c(Cl)c2)c(Cl)[nH]1	TRHR enhancer 35
CCN(CCNC(=O)C1CCN(S(=O)(=O)c2cccc3cccnc23)CC1)c1ccccc1	TRHR enhancer 37
